# Rows were chosen to be rich in hits. Some 11% of all compounds tested hit in one or more screens of this group.
# HCV inh: qHTS Assay for Inhibitors of Hepatitis C Virus (HCV) | Huh7.5.1 HCVcc-Cre infection, luciferase reporter, 44 h | AID 651820, 2012 | hit rate 3.4% among 340,000 | Potency, µM (top dose mostly 41.8 µM), actives largely listed as inhibitors
#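 Whole-lifecycle infectious HCVcc-Cre system; cells 1,000/well, compound then virus (~0.5 moi) added 4 h after plating, 44 h culture. Luciferase read 15 sec following 15 min substrate incubation, room temp.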
# VACV mCherry inh: qHTS for Stage-Specific Inhibitors of Vaccinia Orthopoxvirus: mCherry Reporter Primary qHTS; Vaccinia virus mCherry reporter infection, fluorescence; Potency, µM (titrated, usually from 36.5 µM), hits mostly inhibitors; hit rate 0.63% among 310,000; calls by dose curve; tested in A549 cells; also: nearly all actives have a fitted effect of over 35% in size
# VACV Venus inh: qHTS for Stage-Specific Inhibitors of Vaccinia Orthopoxvirus: Venus Reporter Primary qHTS; Vaccinia virus Venus reporter expression, fluorescence; Potency, µM (titrated, usually from 36.5 µM), actives largely listed as inhibitors; hit rate 0.46% among 330,000; AID 720580, 2013; calls by dose curve; tested in A549 cells; also: nearly all actives have a fitted effect of over 30% in size
# Pf growth 96h: Primary qHTS for delayed death inhibitors of the malarial parasite plastid, 96 hour incubation | P. falciparum luciferase reporter growth, 96 h | Potency, µM (top dose mostly 28.7 µM), usual class: inhibitors | hit rate 6.9% among 320,000 | AID 504834, 2011
#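 Plates of compound plus infected erythrocytes (2% hematocrit, 0.05% parasitemia final) incubate 96 hours, 37 C, 5% CO2. Detection reagent added; reduced luminescence from the parasites' luciferase reporter flags inhibition.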
# Pf growth 48h: Primary qHTS for delayed death inhibitors of the malarial parasite plastid, 48 hour incubation. P. falciparum luciferase growth in erythrocytes, 48 h. Potency, µM (series often up to 28.7 µM), hits mostly inhibitors. hit rate 5.9% among 310,000. AID 504832, 2011
#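 Parasite viability was followed by luminescence of a genomically integrated firefly luciferase. Cultures held 0.1% parasitemia at 2% hematocrit (final), incubated under 5% CO2 at 37 C.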
# NS1 function inh: qHTS Assay for Inhibitors of Influenza NS1 Protein Function; hit rate 0.4% among 270,000; Potency, µM (titrated, usually from 46.1 µM); calls by dose curve; also: actives are rising curves; nearly all actives have a fitted effect of over 50% in size
#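 In this qHTS, NS1 from influenza A is expressed in budding yeast, where it slows growth. Cells are switched from glucose to 2% galactose medium (pH 6.0, -URA), treated with compound, and growth recovery is read at OD600.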
# Hits are given with their value; i = inactive; ? = inconclusive; nt = no result shown; [ ] = dose if it differs, or a comment. Unless noted, calls follow the shape of the dose curve; as a rule, active = well fitted inhibition curve with a large enough effect; inconclusive = small, poorly fitted or top-dose-only effect, or another doubt; inactive = no such curve, though single readings can be large or run the other way.
SMILES,HCV inh,VACV mCherry inh,VACV Venus inh,Pf growth 96h,Pf growth 48h,NS1 function inh
CCC(CO)Oc1cc(NCc2ccc(C(C)(C)C)cc2)c2ncn(C(C)C)c2c1 (configuration not stated),7.94µM,12.6µM,?,nt,nt,nt
O=C(NCCCNc1ccnc2cc(Cl)ccc12)c1ccccc1F,10µM,nt,nt,0.41µM,0.47µM,i
O=C(NCc1ccco1)C12CN(Cc3ccccc3)CC1C(c1cccc([N+](=O)[O-])c1)=NO2 (configuration not stated),i,i,i,?,?,i
O=C(O)C1CCCCN1S(=O)(=O)c1ccc(Cl)s1 (configuration not stated),i,i,i,9.28µM,nt,i
COCCCNC(=O)c1ccc(CS(=O)(=O)c2ccccc2OC)o1,i,i,i,i,i[0.00184 µM],i
CC(=O)Nc1ccc(S(=O)(=O)Nc2nnc(Cc3ccc(Cl)cc3)s2)cc1,i,i,i,i,i,i
N#Cc1cn(-c2ccccc2)nc1C(=O)c1ccccc1,?,nt,?,?,nt,i
CCCCn1c(N)c(N(CCOC)C(=O)C(C)Oc2ccc(Cl)cc2)c(=O)[nH]c1=O (configuration not stated),i,i,i,i,?,nt
Cc1ccc(NC(=O)Nc2ccnc(-c3cccnc3)n2)cc1,11.2µM,nt,nt,?,i[1.15 µM],i
Cc1ccc(N2C(=O)NC(=O)C3(Cc4ccccc4N4CCN(c5ccccc5)CC43)C2=O)cc1 (configuration not stated),i,nt,nt,?,?,i
CC1=C(C(=O)OCc2ccccc2)C(c2ccc(C)o2)C2=C(CCCC2=O)N1 (configuration not stated),?,i[1.46 µM],?,i,12µM,i
CN(C)c1ccc(CNC(=O)C(Cc2ccccc2)NS(=O)(=O)c2ccc3c(c2)oc(=O)n3C)cc1 (configuration not stated),nt,i,i,nt,nt,nt
O=C(Nc1cccc(S(=O)(=O)N2CCOCC2)c1)c1cn(-c2ccccc2)nc1-c1ccccc1,i,i,i,10.4µM,i,i
COc1cccc(NC(=O)C(=O)c2cn(CC(=O)N3CCCC3)c3ccccc23)c1,?,nt,nt,10µM,i,i
COc1ccc(Cl)cc1NC(=O)CSc1nnc(CNC(=O)c2ccco2)o1,i,nt,nt,?,i,nt
CC(C(=O)N1CCCC1)N1CCN(S(=O)(=O)c2ccc(C(C)(C)C)cc2)CC1 (configuration not stated),i,nt,nt,0.47µM,0.83µM,nt
CCOc1ccccc1CNC(=O)Cn1nc(C)c2c(C)n(-c3ccc(C)cc3)nc2c1=O,2.8µM,nt,nt,?,i,i
c1cncc(-c2nnc(-c3cccnc3)nn2)c1,?,i,i,?,2.6µM,i
COc1cccc(CNC(=O)CCC2CCCN(C(=O)c3csc(C(C)C)n3)C2)c1 (configuration not stated),i,i,i,13.1µM,i,i
COc1ccc(Cl)cc1NC(=O)CSc1nc(=O)n(CCN(C)C)c2c1CCCC2,11µM,i,?,?,?,nt
COc1ccccc1NC(=O)Nc1cc(NC(=O)Nc2ccccc2OC)c(C)nc1C,i,i,i,6.6µM,?,i
O=C(COc1ccccc1)N1CCN(S(=O)(=O)c2ccc(Cl)cc2)CC1,i,nt,nt,?,nt,i
C/C(=N\N=C(N)N)c1cccc([N+](=O)[O-])c1,i,i,i,?,i,i
COc1ccc(-n2ncc3c(SCC(=O)N4CCN(c5ccccc5OC)CC4)ncnc32)cc1,13µM,nt,nt,i,?,i
C=CCOc1ccccc1CNc1cccc(F)c1,i,i,i,10µM,i,i
SMILES,HCV inh,VACV mCherry inh,VACV Venus inh,Pf growth 96h,Pf growth 48h,NS1 function inh
CCN(CC)C(=O)COc1ccc(-c2nnc(N3CCCCC3)c3ccccc23)cc1,?,nt,nt,i,?,i
CCN(CC)c1ccc(/C=C/C(=O)c2cccnc2)cc1,i,nt,nt,?,0.93µM,nt
CC(=O)N1CN(C2CCCC2)Cc2c1sc1c2CCCC1,i,nt,nt,nt,i,i
Cc1ccc(S(=O)(=O)c2cnc(-c3ccccc3)nc2Oc2ccccc2)cc1,nt,nt,nt,i,i,i
CCOC(=O)c1c(N)sc(-c2ccccc2)c1C,i,i,i,i,i,i
Brc1ccc(/C=N/Nc2nncc(-c3ccccc3)n2)o1,nt,nt,nt,?,i,nt
CCCC(=O)c1ccc(N2CCN(C(=O)OCC)CC2)c(F)c1,i,i,i,9.3µM,i,i
CC(C)(C)OC(=O)NCCCC[C@H](NC(=O)c1nc[nH]c1C(=O)N1CCN(C(=O)OC(C)(C)C)CC1)C(=O)OC(C)(C)C,i,i,i,8.28µM,?,i
O=C(Cc1cccs1)Nc1cccnc1,i,i,i,i,i,?
CCOC(=O)C1CCN(C(=O)c2ccc(Oc3cc(Cl)cc(Cl)c3)o2)CC1,i,i,i,i,i,i
Cc1cccc(C(=O)NC2CCN(S(=O)(=O)c3cccc(F)c3)CC2)c1,i,nt,nt,nt,nt,nt
CCCN(C(=O)CCOc1ccc(C(C)(C)C)cc1)c1c(N)n(Cc2ccccc2)c(=O)[nH]c1=O,i,i,i,?,2.6µM,nt
COc1cccc(CN(C)c2nc(-c3cccs3)nc3ccccc23)c1,?,i,i,i,?,i
OCCC1CN(Cc2ccc3nsnc3c2)CCN1CCc1ccccc1 (configuration not stated),i,i,i,12µM,i,i
CNc1cncc(-c2ccccc2NC(C)=O)n1,nt,i,i,nt,nt,nt
CCn1cc(CNC(=O)c2ccc3nc(Cc4ccc(OC)cc4)oc3c2)cn1,10µM,i,i,?,i,i
O=C(Nc1ccc2c(c1)OCCO2)c1cc2sccc2n1Cc1ccc(F)cc1,?,i,i,10µM,?,i
O=C1C2C3C=CC(C3=C(c3ccccc3)c3ccccc3)C2C(=O)N1Cc1ccccc1 (configuration not stated),11.2µM,nt,i,i,nt,i
COc1ccc(N2CCN(c3nc(-c4cccs4)nc4ccccc34)CC2)cc1,11µM,i,i,?,?,nt
Cc1ccc(CNC(=O)CS(=O)(=O)c2ccccc2)cc1,i,nt,nt,i,i,i
COc1ccc(NC(=O)Nc2cc(C)ccc2OC)cc1,?,nt,nt,i,i,i
COCCn1c(-c2cccc(Br)c2)nc2c(c(=O)c3ccccc3n2C)c1=O,i,nt,nt,?,?,i
COc1cc(C)c(Cl)cc1S(=O)(=O)NCc1ccncc1,i,nt,nt,?,i,i
Cc1cc(C)n(-c2nc(NCCCO)c3c4c(sc3n2)CCCC4)n1,7.1µM,nt,i,i,nt,i
CCOC(=O)N1CCN(c2ccc(C(=O)CC)cc2F)CC1,i,nt,i,i,i,i
CCc1ccc(NC(=O)Cc2ccc(OC)cc2)cc1,i,nt,nt,i,i,i

# Source: PubChem BioAssay
